# Hits are enriched below; roughly 8% of the tested compounds scored in any of these assays.
# KB-3-1 cytotox – KB-3-1 parental cell cytotoxicity. Potency, µM (top dose mostly 46.1 µM), hits mostly cytotoxic. KB-3-1 viability, CellTiter-Glo ATP luminescence, 72 h. 400,000 compounds, 1.4% hits. AID 1347075; also: % is scaled to controls: 0 for no effect and ±100 for the full control effect; nearly all actives have a fitted effect of over 60% in size
#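 Using CellTiter-Glo luminescence, growth of non-resistant KB-3-1 adenocarcinoma cells is assessed 72 h after pin-tool compound addition at 37 °C. Normalized responses across the concentration series yield fitted curves.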
# HT1080NT lethal – kills 2HG-producing HT-1080-NT fibrosarcoma cells; HT-1080-NT fibrosarcoma viability, CellTiter-Glo ATP luminescence, 48 h; Potency, µM (top dose mostly 46.1 µM), inactives show top-dose activity, negative = less viability, actives largely listed as cytotoxic; 360,000 compounds, 1.6% hits; AID 686970;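 also: NT is the 2HG producing partner of a matched IDH1 knockdown line; 0% = DMSO-treated cells and -100% = media-only wells without cells; nearly all actives have a fitted effect of over 55% in size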
#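 Compounds were tested in concentration-response format on HT-1080-NT cells for 48 hours at 37 degrees C. Cell viability came from CellTiter-Glo luminescence; curves were classified by r2, response magnitude and activity.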
# KB-V1 MDR tox – KB-V1 MDR subline cytotoxicity; KB-V1 MDR cells viability, CellTiter-Glo, 72 h; 400,000 compounds, 3.4% hits; Potency, µM (top dose mostly 46.1 µM), hits mostly cytotoxic; also: % is scaled to controls: 0 for no effect and ±100 for the full control effect; nearly all actives have a fitted effect of over 60% in size
#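 Luminescent ATP read-out (CellTiter-Glo, 10 min) measures survival of drug-selected KB-V1 MDR cells after 72 h, 37 degrees C compound exposure. Medium: phenol-red-free DMEM, 10% FBS. Values from fitted concentration-response curves.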
# SW480 rereplic – DNA re-replication induction in SW480 cells; SW480 DNA re-replication, Hoechst DNA content imaging, 48 h; Potency, µM (series often up to 46.1 µM), for inactives: at the top dose re-replication activation, hits mostly activators; 340,000 compounds, 1.8% hits; also: % of control where 0% means no effect; nearly all actives have a fitted effect of over 55% in size
#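 Compounds, transferred as 23 nL by pin tool, were incubated with cells for 48 hr; DNA content per nucleus was then quantified by Hoechst staining and fluorescence plate imaging.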
# HT1080 IDH1KD tx – toxicity to HT-1080 IDH1 knockdown cells (counter line). HT-1080 IDH1 knockdown viability, ATP luminescence, 48 h. Potency, µM (doses to about 46.1 µM), for inactives: at the top dose activity, negative = toxicity, actives largely listed as cytotoxic. 360,000 compounds, 2% hits. AID 686971;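 also: 0% = DMSO wells and -100% = cell-free medium wells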
#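 IDH1KD HT-1080 cells, 750/well, RPMI + 5% FBS; compound pinned after 2 h settling; 48 h, 37 °C; CellTiter-Glo luminescence; % activity normalised to DMSO and no-cell wells; curves fitted, classed by r2 and efficacy.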
# MCF10A rerep – DNA re-replication induction in MCF 10a cells | 350,000 compounds, 2.9% hits | Potency, µM (doses to about 46.1 µM), without a hit: at the highest dose activity, positive = re-replication, most hits filed as activators | MCF 10A DNA re-replication, Hoechst nuclear intensity, 48 h | AID 624296; also: % of control where 0% means no effect; nearly all actives have a fitted effect of over 50% in size
# Numbers without * were called inactive; i = inactive; ? = inconclusive; nt = no result given; [ ] = another dose, or the depositor's remark. Calls follow the shape of the dose curve; as a rule, active = well fitted curve in the direction sought with a large enough effect; inconclusive = small, poorly fitted or top-dose-only effect, or another doubt; inactive = no such curve, though single readings can be large; an effect the other way counts as inactive or inconclusive. Potency is read from the fitted curve at half-maximal effect.
SMILES,KB-3-1 cytotox,HT1080NT lethal,KB-V1 MDR tox,SW480 rereplic,HT1080 IDH1KD tx,MCF10A rerep
CC(C)CC(=O)N1CCN(Cc2ccc3c(c2)OCO3)CC1,i,-3.1%,i,0.1%,9.6%,0.6%
CC(=O)c1c(O)c2ccccc2n(C)c1=O,i,-2.8%,i,-1.9%,2.0%,-2.3%
CC(NC(=O)/C(C#N)=C/c1ccc(N2CCOCC2)cc1)c1ccccc1 (configuration not stated),i,3.1%,i,?,-17.1%,20.6µM*
CCN1C(=O)C(CC(=O)Nc2ccc(F)cc2)N(CCc2ccc(OC)cc2)C1=S (configuration not stated),i,-7.4%,i,5.0%,-25.4%,0.7%
Cc1ccccc1NC(=O)CSc1cn[nH]n1,i,13.4%,i,-4.6%,3.7%,?
Cc1nc2cc(NC(=O)Nc3ccc(Br)cc3)ccc2o1,?,-6.7%,?,0.7%,?,-17.4%
CCNc1nc(OC)nc(Oc2ccc(=O)n(-c3ccccc3)n2)n1,i,5.6%,i,-7.4%,6.1%,2.1%
Cc1ccccc1N=C1SC(CC(=O)Nc2ccc3ccccc3c2)C(=O)N1Cc1ccccn1 (configuration not stated),?,?,20.6µM*,?,-2.8%,18.7%
S=C(NCCc1ccccn1)Nc1ccccc1Cl,i,12.8%,i,9.2µM*,7.0%,14.3%
c1csc(-c2nc(N3CCN(Cc4ccc5c(c4)OCCO5)CC3)c3ccccc3n2)c1,nt,-1.8%,nt,nt,6.2%,nt
O=C(Nc1nnc(CC2=CCCCC2)s1)Nc1ccccc1F,i,-8.2%,i,-0.6%,32.6µM*,?
N#Cc1c(-c2ccc(Cl)cc2)c2c([nH]c1=O)-c1ccccc1OC2,i,1.0%,i,5.8µM*,4.2%,1.84µM*
COc1ccc(C)cc1N=Nc1ccc(O)c2ncccc12,i,?,i,?,?,17.5%
O=C(Nc1cccc(Cl)c1)OCCOC(=O)Nc1cccc(Cl)c1,i,?,i,23.9%,23.1µM*,?
Cc1cc(C)n(CCCNC(=O)c2ccc(C)o2)n1,i,5.7%[9.24 µM],i,-2.1%,-2.0%,-2.9%
COc1cc(C#Cc2c(C=O)n(C)c3ccccc23)cc(OC)c1,?,0.0%,i,8.2µM*,13.3%,5.8µM*
Cc1ccc(NS(=O)(=O)c2cc(C(=O)Nc3cccc([N+](=O)[O-])c3)ccc2C)cc1,i,-9.0%,14.6µM*,0.9%,?,?
COC(=O)c1ccc(NC(=O)Nc2ccc(F)cc2)cc1,i,-20.4%,i,-0.9%,-26.1%,?
O=c1c2c(nc3c(-c4ccccc4)c[nH]n13)CCC2,?,11.2µM*,?,-3.5%,?,-2.8%
N#C/C(=C\c1ccc(Cl)cc1)c1nc2ncccc2[nH]1,i,?,18.4µM*,?,-10.4%[9.24 µM],?
CCOc1ccccc1NC(=O)c1nc[nH]c1C(=O)Nc1ccccc1OCC,?,-4.7%,i,20.6µM*,-3.2%,?
COC(=O)C1=C(CS(=O)(=O)c2cc(Cl)ccc2OC)NC(=O)NC1c1ccccc1 (configuration not stated),i,nt,i,nt,nt,nt
COc1ccccc1Nc1nc(N)nc(CSc2nccc(C)n2)n1,i,2.4%,i,-1.4%,3.5%,0.7%
CN(C)c1ncc(C(=O)NCc2ccccc2Cl)cn1,i,nt,i,nt,nt,nt
O=C(O)c1cc2ccc(O)cc2oc1=O,i,11.9%,?,nt,7.4%,nt
SMILES,KB-3-1 cytotox,HT1080NT lethal,KB-V1 MDR tox,SW480 rereplic,HT1080 IDH1KD tx,MCF10A rerep
COc1ccc2nc(C)cc(Nc3ccc(C)cc3)c2c1,i,?,i,-0.2%,?,?
Clc1ccc(Nc2c(-c3ccccc3Cl)nc3ccc(Cl)cn23)cc1,i,nt,i,nt,nt,nt
CCc1nc(-c2cc(S(=O)(=O)N3CCN(c4ccccc4)CC3)ccc2OC)no1,i,nt,i,nt,nt,nt
CN1CCN(C(=O)c2ccc3c(c2)N(Cc2ccc(C(F)(F)F)cc2)C(=O)c2ccccc2S3)CC1,?,nt,i,nt,nt,nt
O=C(CN(c1cccc(Br)c1)S(=O)(=O)c1ccccc1)N/N=C/c1cc([N+](=O)[O-])ccc1O,?,7.31µM*,i,?,14.6µM*,?
COC(=O)c1ccc(COc2cccc3c2CCN(Cc2cccc(C)c2)C3=O)o1,?,-19.0%,16.4µM*,?,-23.6%,?
COc1ccc(NS(=O)(=O)c2ccc(N3CCOCC3)c(NC(=O)c3ccc(F)cc3)c2)cc1,?,?,?,?,?,-1.5%
CCOc1ccc(/C=C/C(O)=C2/C(=O)N(C)C3(C)CC2c2ccccc2O3)cc1OC (configuration not stated),23.1µM*,?,?,13µM*,3.66µM*,?
CCOC(=O)c1cc(S(=O)(=O)N2CCN(c3ccc(OC)cc3)CC2)[nH]n1,i,nt,i,nt,nt,nt
COC(=O)C1CCC(=O)N1C(c1ccc(OC)cc1)c1cc(OC)c(OC)c(OC)c1 (configuration not stated),0.82µM*,1.16µM*,7.31µM*,0.731µM*,?,1.3µM*
COc1cc(CNn2nnnc2N)ccc1OCc1c(Cl)cccc1Cl,16.4µM*,-20.9%,14.6µM*,0.2%,-17.1%,0.5%
COc1ccc([N+](=O)[O-])cc1N(CC(=O)N(C)C)S(C)(=O)=O,i,3.1%,i,-3.3%,6.2%,-2.9%
C/C(=N\NC(=O)c1nnn(-c2nonc2N)c1-c1ccccc1)c1ccccc1O,?,?,i,0.82µM*,1.84µM*,14.6µM*
CC(C)[C@H](NS(=O)(=O)c1ccc2c(c1)OCCO2)C(=O)OCC(=O)Nc1cc(Cl)ccc1Cl,i,-6.6%,i,-1.4%,-3.6%,?
O=C(CCCN1C(=O)/C(=C/c2ccc(F)cc2)SC1=S)NCCCn1ccnc1,i,-4.1%,?,-14.2%,-19.5%,20.6µM*
O=C(NCC(c1cccs1)N1CCOCC1)c1cn(-c2ccccc2)nc1-c1ccc(Cl)cc1 (configuration not stated),?,-15.9%,7.31µM*,?,-29.4%,12.6%
Cc1nc(SC2CC(=O)N(c3ccccc3)C2=O)nc2c1CCCC2 (configuration not stated),i,?,?,?,11.2µM*,-24.7%
O=C(Nc1cccc(C(F)(F)F)c1)c1ccc(Cn2cc(Br)cn2)o1,i,-1.6%,i,1.2%,-12.5%,?
O=C(NCCN1CCC(n2c(=O)[nH]c3ccccc32)CC1)c1ccc(Cl)c(Cl)c1,?,20.6µM*,20.6µM*,nt,?,nt
